The values below come from PubChem BioAssay (NCI).

Among the test systems are SK-MEL-2 melanoma; EKVX NSCLC; SN12C renal; UO-31 renal; TK-10 renal; ACHN renal; CAKI-1 renal; A498 renal; CCRF-CEM leukemia; RPMI-8226 leukemia; OVCAR-8 ovarian; OVCAR-5 ovarian; OVCAR-4 ovarian; SK-OV-3 ovarian; IGROV1 ovarian; OVCAR-3 ovarian; HS 578T breast; NCI/ADR-RES ovarian; SR leukemia; MOLT-4 leukemia.
Holding throughout (assay): NCI-60 one-dose screen, 48 h (100 = growth as untreated, 0 = no growth, -100 = all killed)
Holding throughout (details): 10 µM unless noted

The panel holds about 83,000 compounds, 20% with a hit somewhere; the sample as a whole holds those more often.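 How to read the values: 0–100, growth inhibition (40 = 60% inhibited); 0, no net growth; -100 to 0, cell death (-40 = 40% of starting cells died; -100 = all dead).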 Values without a mark were called inactive. Activity calls are given as the source filed them. The calls were made as follows: active = growth percent below 10; inactive = the rest.

With `Cc1cc(N2CCCCC2)nc(N(CCNc2ccnc3cc(Cl)ccc23)Cc2ccccn2)n1`, the growth with SK-MEL-2 melanoma is 79.9%; in the assay on EKVX NSCLC, 53.7%; in the assay on SN12C renal it was 62.3%; with UO-31 renal, 23.7%; in the assay with TK-10 renal, 83.8%; in the assay with ACHN renal, 62%. Moreover, the growth with CAKI-1 renal is 54.1%; in the assay on A498 renal, 37.7%; with CCRF-CEM leukemia, 31.8%; with RPMI-8226 leukemia it was -14.7% (active); with OVCAR-8 ovarian, 52.8%; with OVCAR-5 ovarian, 68.2%. For the same compound, the growth was 41.6% in the assay on OVCAR-4 ovarian; 60.5% in the assay with SK-OV-3 ovarian; 31% with IGROV1 ovarian; 56.8% in the assay with OVCAR-3 ovarian; 53.5% in the assay on HS 578T breast; 50.4% with NCI/ADR-RES ovarian.

On to `CCCn1nc(-c2ccccc2)c2c(-c3ccccc3)onc2c1=O`, for which the growth in the assay with SK-MEL-2 melanoma is 57.8%; in the assay with EKVX NSCLC, 78.9%; with SN12C renal, 82.1%; in the assay with UO-31 renal, 68.8%; in the assay with TK-10 renal it was 106%; with ACHN renal, 94.1%. The growth in the assay on CAKI-1 renal was 85.9%; in the assay on A498 renal, 68.9%; in the assay with CCRF-CEM leukemia it was 68.7%; in the assay on RPMI-8226 leukemia, 70.2%; in the assay on OVCAR-8 ovarian, 102%; in the assay on OVCAR-5 ovarian, 87.7%. For the same compound, the growth in the assay on SK-OV-3 ovarian is 83.6%; in the assay with IGROV1 ovarian it was 72.5%; in the assay with OVCAR-3 ovarian, 91.8%; in the assay with HS 578T breast it was 67.7%; in the assay with NCI/ADR-RES ovarian it was 68.5%.

On to `COc1ccc(/C=C(\C#N)n2nnc3cc(F)c(F)cc32)c(OC)c1OC`, for which the growth in the assay on SK-MEL-2 melanoma is 79%; in the assay with EKVX NSCLC, 72.8%; with SN12C renal it was 67%; with UO-31 renal it was 52.4%; with TK-10 renal, 126%; in the assay on ACHN renal, 66.2%. Also, the growth with CAKI-1 renal was 87.7%; with A498 renal, 91%; in the assay on CCRF-CEM leukemia it was 23.4%; in the assay with RPMI-8226 leukemia, 41.6%; with OVCAR-8 ovarian it was 67.6%; in the assay with OVCAR-5 ovarian, 98%. Also, the growth in the assay with OVCAR-4 ovarian was 60.6%; with SK-OV-3 ovarian, 88.6%; in the assay on IGROV1 ovarian it was 68.8%; in the assay on OVCAR-3 ovarian, 58.2%; in the assay with HS 578T breast it was 66.2%; with NCI/ADR-RES ovarian it was 72.7%.

For `Cc1cc(Cl)nc(N(CCCNc2ccnc3cc(Cl)ccc23)Cc2ccccn2)n1`, the growth in the assay on SK-MEL-2 melanoma was 64.2%; in the assay with EKVX NSCLC it was 64.7%; with SN12C renal, 52.6%; in the assay on UO-31 renal, 27.2%; in the assay with TK-10 renal, 66.1%; in the assay on ACHN renal, 54.2%. Moreover, the growth with CAKI-1 renal was 48.5%; with A498 renal, 30.4%; in the assay with CCRF-CEM leukemia, 36.1%; with RPMI-8226 leukemia it was 1.09% (active); in the assay with OVCAR-8 ovarian it was 33.8%; with OVCAR-5 ovarian, 56%. Also, the growth was 41.4% in the assay with OVCAR-4 ovarian; 65% in the assay on SK-OV-3 ovarian; 44.1% in the assay with IGROV1 ovarian; 62.8% with OVCAR-3 ovarian; 78.6% in the assay on HS 578T breast; 32.2% with NCI/ADR-RES ovarian.

For the compound `O=c1oc2ccc(Cl)cc2cc1-c1cs/c(=N/N=C\c2ccc(Cl)cc2)n1/N=C/c1ccc(Cl)cc1`, the growth is 92.6% in the assay on SK-MEL-2 melanoma; 107% in the assay with EKVX NSCLC; 94% in the assay on SN12C renal; 90.1% in the assay on UO-31 renal; 99.4% with TK-10 renal; 112% in the assay on ACHN renal. Further, the growth with CAKI-1 renal was 110%; in the assay with A498 renal it was 83.9%; in the assay with CCRF-CEM leukemia it was 104%; in the assay with SR leukemia, 83.4%; in the assay with RPMI-8226 leukemia, 103%; in the assay with OVCAR-5 ovarian, 107%. The growth with OVCAR-4 ovarian is 98.5%; in the assay on SK-OV-3 ovarian it was 111%; in the assay on IGROV1 ovarian it was 108%; in the assay on OVCAR-3 ovarian it was 106%; in the assay with HS 578T breast it was 101%; in the assay with NCI/ADR-RES ovarian it was 106%.

Regarding `Cn1c(NCCc2ccc(O)c(O)c2)nc2c1c(=O)n(Cc1ccc(Cl)cc1)c(=O)n2C`, the growth in the assay on SK-MEL-2 melanoma was 95%; with EKVX NSCLC, 84.8%; in the assay with SN12C renal, 82.7%; with UO-31 renal, 29.8%; in the assay on TK-10 renal, 69.9%; in the assay with ACHN renal it was 39.5%. The growth is 38.7% in the assay on CAKI-1 renal; 86.2% with A498 renal; 12.8% in the assay on CCRF-CEM leukemia; 37.9% in the assay on RPMI-8226 leukemia; 87.6% in the assay with OVCAR-8 ovarian; 94.9% in the assay with OVCAR-5 ovarian. In addition, the growth in the assay with OVCAR-4 ovarian is 59.8%; with SK-OV-3 ovarian, 82.3%; with IGROV1 ovarian it was 61.9%; in the assay on OVCAR-3 ovarian, 62.6%; with HS 578T breast it was 77%; in the assay on NCI/ADR-RES ovarian, 88.5%.

Regarding `Cn1ccc(Cc2cnc(N)s2)n1`, the growth in the assay with SK-MEL-2 melanoma was 97.4%; with EKVX NSCLC it was 106%; with SN12C renal, 104%; with UO-31 renal, 86.2%; in the assay with TK-10 renal it was 88.7%; in the assay on ACHN renal, 99.8%. The growth in the assay with CAKI-1 renal is 93.6%; with A498 renal, 94.2%; with MOLT-4 leukemia, 93.3%; with SR leukemia, 88.7%; with RPMI-8226 leukemia, 101%; in the assay with OVCAR-8 ovarian it was 94.5%. Besides, the growth was 106% with OVCAR-5 ovarian; 99.4% in the assay on OVCAR-4 ovarian; 99.7% in the assay with SK-OV-3 ovarian; 111% with IGROV1 ovarian; 106% with OVCAR-3 ovarian; 93.5% with HS 578T breast. For the same compound, in the assay on NCI/ADR-RES ovarian, the growth was 102%.

For `Clc1ccc2c(NCCCN3CCN(c4nc(N5CCOCC5)nc5ccccc45)CC3)ccnc2c1`, the growth in the assay with SK-MEL-2 melanoma is -5.64% (active); in the assay with EKVX NSCLC, 26.4%; in the assay on SN12C renal it was 45.9%; in the assay on UO-31 renal it was -85.9% (active); in the assay on TK-10 renal, -38% (active); in the assay on ACHN renal, -29.1% (active). The growth in the assay with CAKI-1 renal is 15.3%; in the assay on A498 renal it was 71.2%; in the assay with CCRF-CEM leukemia it was 4.4% (active); in the assay on RPMI-8226 leukemia, -39.5% (active); in the assay with OVCAR-8 ovarian, 16.1%; in the assay with OVCAR-5 ovarian, 60.6%. The growth in the assay with OVCAR-4 ovarian was 50.3%; in the assay with SK-OV-3 ovarian, 108%; in the assay on IGROV1 ovarian it was 50.4%; with OVCAR-3 ovarian, -40.8% (active); in the assay with HS 578T breast, 17.2%; in the assay on NCI/ADR-RES ovarian, 25.1%.
